Reference: ChEMBL document CHEMBL4513216, “Probing the Open Global Health Chemical Diversity Library for Multistage-Active Starting Points for Next-Generation Antimalarials” (ACS Infect Dis, 2020)
Out of some 69,000 compounds screened, about 8,600 (12%) showed an effect of 50% or more. The sample as a whole holds a higher share of strong results than the screen did.

System: Plasmodium berghei
Assay: Screen against P. berghei liver stage (PbLuc), transformed with Luciferase, at 10uM
Format: functional, HepG2
Details: tested at 10 uM

SMILES	INHIBITION [%]
CCC1CN(CC(=O)NCCN2CCCCC2)c2ccccc2S1 (configuration not stated)	9.57
CCn1nc(C)c2c1cnn2CC(=O)Nc1ccc(OC)cc1C	45.4
c1ccc(N2CCN(Cc3cnc(C4CCCCO4)nc3)CC2)cc1 (configuration not stated)	21.1
CC(NC(=O)NCCCN1CCCC1=O)c1nncn1C (configuration not stated)	-7.31
CCOCC(=O)N1C[C@H]2CC[C@@H](C1)N(Cc1ccccn1)C2=O	28.7
Cc1c(C)n(Cc2ccncc2)c2nc3c(c(N)c12)CCCCC3	70.3
OC[C@H]1CCCN1c1nccc(-c2cncnc2C2CCCCC2)n1	64.9
COc1c(C)cnc(CN2CCOC(CNc3cccnn3)C2)c1C (configuration not stated)	9.54
c1cc(-c2noc(CN3CCn4c(nnc4C4CC4)C3)n2)cs1	-14.65
CC(C)CN1CCC2(CCN(Cc3ccc(F)cc3)CC2)C1=O	-15.9
CNCc1cn(C2CCN(CCC(C)c3ccccc3)CC2)nn1 (configuration not stated)	3.06
O=C(CCCN1CCCCC1)N1CCC(c2nnc[nH]2)CC1	-7.53
COc1ccc2cc(CNc3c(C)nn(C(C)C)c3C)ccc2c1	62.8
CC(C)CCn1[nH]c(CNc2ccc(F)cc2)nc1=O	15.1
CC(=O)N1CCc2c(nc(-c3cccnc3)nc2N(C)CC(O)CO)C1 (configuration not stated)	-31.4
c1cnc(NCc2nnn3c2CN(Cc2ccsc2)CCC3)nc1	39.8
CSCCC(C)NC(=O)N1CCSC(C)(C)C1 (configuration not stated)	14.9
O=C1CCC(C(=O)NCc2nn(-c3ccccc3)c3c2CCC3)CN1 (configuration not stated)	41.9
CNC(=O)c1cc2c(nc1N(C)C)CCN(S(=O)(=O)CC(C)C)CC2	-22.8
Cc1noc(CN(Cc2cccc(C#N)c2)Cc2cccs2)n1	1.98
Cc1nc(-c2ccccc2)sc1CSCCS(C)(=O)=O	20.1
CS(=O)(=O)CCOCCNc1ccc(Br)cn1	-3.08
Cc1ccnc(N2Cc3cnn(Cc4ccc(F)cc4)c3C2)n1	39.1
Cn1cc(C2CC(=O)NC23CCN(Cc2ccncc2)CC3)cn1 (configuration not stated)	-16.2
Cc1ccc(NC(=O)c2cccc(OCc3nnnn3C)c2)nc1	-1.57
CCC/C=C/c1ccc(CN2CCN(C)CC2)cn1	-13.2

SMILES	INHIBITION [%]
N#Cc1cc(F)c(NCCc2ccc(S(N)(=O)=O)cc2)c(F)c1	37.8
O=c1[nH]c(NC2CCCC2)nc2nccc(-c3ccsc3)c12	61.1
Nc1nc(C2CCN(C(=O)c3cnccn3)CC2)cs1	38.2
CNc1cc(C)nc(C2CN(Cc3ccc(Cl)cn3)CCO2)c1 (configuration not stated)	-35.8
Cc1nc(C)n(CC2CN(CC(=O)Nc3nccs3)CCO2)n1 (configuration not stated)	30.1
COc1ccc(OCc2nc(C(=O)N3CC[C@H](O)[C@@H](O)C3)co2)cc1	-38.2
Cc1ccccc1-c1cncc(C2CCN(C(C)C)CC2)n1	32.8
CCn1ccnc1CN1CCN(CCc2ccccn2)CC1C (configuration not stated)	13.8
Cc1cccc(S(=O)(=O)N2C[C@@H]3C[C@H](C(=O)NCC4CC4)[C@H](C2)O3)c1	2.4
Cc1csc(N2CCN(CC(=O)Nc3ccncc3)CC2C)n1 (configuration not stated)	71.75
CCCN1CCC(c2nc3ccc(NCc4cccnc4)cn3n2)CC1	52.1
CC(=O)N1CCC2(CC1)C(=O)N(CC1CCN(C)CC1)c1ccccc12	-4.82
COc1ccccc1C1(CNc2cn[nH]c(=O)c2Cl)CCOCC1	-9.69
O=C(NCc1cccnc1-n1cncn1)c1ccncc1	51.2
Cn1cc(CN2CCc3ncnc(N4CCOCC4)c3CC2)cn1	5.36
CN(C)Cc1cnc2n1CCN(C(=O)C1CC=CC1)CC2	36.9
CCOc1cccc(C2CC(=O)NCc3nc(N4CCCC4)sc32)c1 (configuration not stated)	56.5
COCc1nn(C(C)C)c2c1CCN(Cc1ccsc1)C2	-21.1
O=C(O)COc1ccccc1CN1CCCC1c1cnccn1 (configuration not stated)	47.2
Cn1ncc2c1CCCN(C(=O)C1CCC1)C2	10.855
CC(C)CN1CC[C@@H]2[C@@H]1CCN2S(=O)(=O)c1cn(C)cn1	13.7
O=C(Nc1cnn(Cc2ccc(F)cc2Cl)c1)C1CC1	-10.8
Cc1nc(-c2c(C)noc2C)cc(C2CCN(CC(=O)N(C)C)CC2)n1	13.8
OCC1N(Cc2ccc(F)cc2)C2CCC1(O)CC2 (configuration not stated)	39.6
CNc1ncc(CN(C)CCN2CCCCC2)cn1	-61.5
CN(C)c1nccc(NCc2cc(-c3cccs3)n[nH]2)n1	18.9
